# Measured values published in the supplement of paper PMC3334620.
# Over roughly 33,000 sequences, “E-score (-0.5 to 0.5)” has its median near -0.012; the highest 2% begin near 0.27. Shown is part of a subset that was picked to be rich in the highest values.
# Molecular target: T1, Vhr1 (UniProt P40522)
# T1 sequence: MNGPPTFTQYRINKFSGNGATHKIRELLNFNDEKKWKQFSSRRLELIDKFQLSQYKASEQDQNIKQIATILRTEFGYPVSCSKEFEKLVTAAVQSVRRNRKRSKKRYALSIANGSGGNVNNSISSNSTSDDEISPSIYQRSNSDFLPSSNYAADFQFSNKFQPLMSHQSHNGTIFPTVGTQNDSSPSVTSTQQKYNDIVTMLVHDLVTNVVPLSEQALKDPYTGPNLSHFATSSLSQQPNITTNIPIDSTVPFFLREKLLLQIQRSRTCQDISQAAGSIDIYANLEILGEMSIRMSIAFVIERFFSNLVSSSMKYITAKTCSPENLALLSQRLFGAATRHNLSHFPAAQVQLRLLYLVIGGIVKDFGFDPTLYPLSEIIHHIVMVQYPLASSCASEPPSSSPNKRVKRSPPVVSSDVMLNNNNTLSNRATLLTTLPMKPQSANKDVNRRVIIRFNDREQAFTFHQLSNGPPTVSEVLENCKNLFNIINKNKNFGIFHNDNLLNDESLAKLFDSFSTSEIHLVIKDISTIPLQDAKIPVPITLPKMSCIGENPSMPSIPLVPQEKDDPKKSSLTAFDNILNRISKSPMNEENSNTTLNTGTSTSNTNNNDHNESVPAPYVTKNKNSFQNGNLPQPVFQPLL
# Assay: PBM E-score (8-mer binding enrichment) (E-score (-0.5 to 0.5)); higher = stronger / more preferred TF binding
# Conditions: protein concentration: 200 nM; construct: GST-full length
# Procedure, shortened: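 Yeast transcription factors, full-length or as DNA-binding domains, were expressed with a GST tag using PURExpress in vitro transcription/translation. At about 100-200 nM they were applied to universal all-10-mer Agilent arrays, double-stranded by primer extension on fresh or once-stripped slides. Fluorescent anti-GST detected bound protein, and masliner normalised the scans. E-scores for ungapped eight-base words, pooled with reverse complements, came from the Universal PBM Analysis Suite.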
row,Sequence,PBM E-score
1,CACTCAGA,0.12
2,TACTCACA,0.285
3,AGACTAAA,0.0442
4,AGCACAGG,0.00375
5,ACCTGACG,-0.0943
6,GCGAGACC,-0.049
7,GGTCATAC,0.0467
8,TGGTTGAA,-0.0692
9,CTAGTCAA,0.124
10,CCGCGCGG,0.346
11,ACTTTGAG,0.0115
12,AGCCCTAC,-0.108
13,CACTCCTA,-0.262
14,AATTAGTC,0.29
15,GCCCCTCC,0.331
16,CCCGTCGG,0.065
17,AAAGTAGG,-0.0386
18,TCCCACCA,-0.112
19,AGGATCTC,-0.119
20,ATGTAGTC,0.286
21,AGCGCATA,-0.0303
22,AGGTATGA,0.163
23,AGCAAATA,-0.0751
24,GCGAAGAA,-0.191
25,AACTGGGC,-0.165

row,Sequence,PBM E-score
1,AGTCAGAA,0.18
2,TAGTTGAA,0.134
3,AGTGACTA,0.367
4,ACAGGAGG,-0.164
5,AGCTGACT,0.413
6,AGAGCGCC,-0.134
7,CTCACTGA,0.14
8,AGCGACTC,0.314
9,AATGCTGA,0.027
10,GATATATA,0.284
11,GTCTGAAA,-0.0548
12,GGTGGGAA,0.04
13,TAAGTACA,-0.0281
14,GACACCTC,0.0308
15,AAGTGTGA,0.0182
16,AGCTGACG,-0.12
17,CACAGACC,0.307
18,CTTATCGC,-0.0118
19,CGCAATCC,-0.0979
20,TGGTCTAA,-0.0689
21,GCCTAACA,0.026
22,CACGTGAC,0.108
23,CAAGACTC,0.295
24,GCTCACAC,0.148
25,GAATCATA,0.397

row,Sequence,PBM E-score
1,ACGTTATG,-0.0459
2,AAAGTCGC,0.137
3,CAAGCGTG,-0.00913
4,CAATGGTC,0.115
5,CACACCTC,0.285
6,CACGAGTC,0.324
7,GTAATGTA,-0.131
8,AGGGAGTA,0.113
9,CGTCAGTA,0.02
10,CACTCATA,0.179
11,CTAAGAAA,-0.112
12,CCTATGAC,0.0237
13,GGTAGTGA,0.159
14,ACATGACT,0.446
15,TAATGGCA,-0.00432
16,GCGCCCCA,-0.131
17,ACCATGTC,0.144
18,ATATTCTA,0.122
19,AGCAGCGG,0.0635
20,AAGTCATA,0.316
21,AACGACTT,-0.216
22,ATGGCTCC,0.325
23,CAGTCATG,0.406
24,ATTGAGTG,0.202
25,CAGAGTGA,0.0508

row,Sequence,PBM E-score
1,AAGGCTCC,-0.172
2,ATGACTAA,0.42
3,AATGATGA,0.163
4,ATTATTGA,0.036
5,CGCTCACA,0.137
6,CTCCCGCC,0.0303
7,GCACACCC,0.139
8,CCCTCTAC,-0.113
9,AGTATGAT,0.271
10,TAAGCCGA,-0.13
11,GGGAGTCA,0.47
12,AAGTGCGT,-0.0339
13,GATACATC,0.224
14,TATGATGA,0.286
15,CCGTTTAG,-0.0628
16,CTAGTATA,0.0509
17,TACTCCTA,0.123
18,ATGAACCG,0.0189
19,CCTCATTC,-0.0181
20,ATATTATA,0.058
21,CAACAACA,0.234
22,CGGCAGCA,-0.0628
23,CCAGGTTA,-0.0596
24,AGAGTCCT,-0.17
25,AGATCTGC,-0.0821

row,Sequence,PBM E-score
1,GCGCGCGA,0.185
2,CTGGTTCC,0.0593
3,GCAGGCCA,0.117
4,AAGACTAA,0.116
5,CCGAATGC,-0.0649
6,TCGCAGCA,0.0961
7,CCCGCCGG,0.134
8,ACTGAGCC,0.219
9,CGATTTTA,-0.0769
10,ATCAGTCA,0.306
11,AACGGGCC,-0.204
12,GTGGCTCA,0.277
13,CATGAGCA,0.125
14,CTCACCCC,0.318
15,ATGTCTAG,0.12
16,CATGGAGG,-0.101
17,CGGACTCC,0.2
18,AGATGACA,0.0194
19,CATTCACC,0.0887
20,ACACTCAC,0.281
21,AGGTGGAG,-0.191
22,CATTGGCG,0.00375
23,GTTGACTA,0.261
24,TAGTCATA,0.356
25,GACTCAGC,0.404

row,Sequence,PBM E-score
1,GGACGCTA,-0.324
2,ATAACTCG,0.0214
3,ACCAGCGT,0.0656
4,AGTGACCG,-0.117
5,CTCAACTA,0.106
6,GGAACCAA,0.171
7,ACTCACGC,0.366
8,GAATCGAC,-0.005
9,CCCAGGCA,0.0398
10,ACCCAGGT,0.0206
11,CAGATGTC,0.105
12,GCGCTGGA,0.168
13,CTCTCCAG,-0.232
14,ATATATCC,0.273
15,AATGCTAT,-0.0368
16,AATCACTG,0.374
17,AACGGTCC,-0.263
18,AGGGCTCG,-0.079
19,GTAGGGTA,0.0298
20,ATAATCAG,0.0967
21,CCCAACCA,0.275
22,GCGCTCAC,0.0509
23,GTGTCTTA,0.0499
24,CTCAATCC,-0.0448
25,ATGATTTG,0.172

row,Sequence,PBM E-score
1,ACAATCAC,0.275
2,CATGAGAG,0.147
3,CCAATGAC,0.285
4,AGTCACAG,0.425
5,GGTAGTAA,-0.193
6,GTACACAC,0.261
7,ACTACAAC,0.212
8,GGGCCAAC,-0.157
9,GGAATTCC,-0.279
10,GCCGCCAC,-0.0771
11,GAGTGCCC,-0.0963
12,AACTCGCC,0.00825
13,TATCATCA,0.147
14,AAGGCCCT,-0.164
15,ATTACTTG,0.164
16,AAAGGTTA,-0.357
17,CAATCAAA,-0.008
18,CCGACTGC,0.126
19,CCCATGGG,0.285
20,AGTCGGAC,-0.0678
21,TACGAAGA,-0.0938
22,CCTGACGC,-0.197
